This note sets out measurements from PubChem BioAssay.

A short description of assay [1]: inhibitors of TNFa-induced NFkB p65 translocation, primary screen, imaging, HUVEC, MLSMR starter and 10KST1 sets (AID 438;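 active = inhibition above 20% together with a positive visual image hit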;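 also: compound added about 3h40 before a 20 min TNFalpha stimulation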;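 as to inhibition: signal is the nuclear over cytoplasmic p65 intensity ratio per well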). The note with it: HUVEC TNFa-induced p65 nuclear translocation; cell count: measured here: nuclei count (cytotoxicity indicator), at 2.08 µM; inhibition: at 2 µM, stronger effect = higher value, 0% TNFa-plus-vehicle, 100% no-TNFa wells.
The nature of assay [2]: reduction of polyQ htt aggregates in cells – imaging, exon1htt(103Q)mCFP cells, high-content imaging, primary screen (AID 483;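 active = visual image review flags a hit and inhibition of aggregation exceeds 20%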;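 also: compound exposure lasted 3 days before fixation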;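 as to nuclei count: percent of the per-plate median nuclei count of sample wells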). The settings on record: exon1htt(103Q)mCFP cell line, aggregate imaging, at 2 µM; inhibition of aggregation: stronger effect = higher value; nuclei count: measured here: cell count, toxicity.
Assay [3] is described as follows: endothelial E-selectin expression blockers – imaging, HUVEC, immunofluorescence, MLSMR starter and 10KST1 sets, primary screen (AID 487;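 active = visually confirmed hit in the image check and inhibition above 20%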;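 as to inhibition: signal is fraction of cell area covered by stained E-selectin grains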;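 as to nuclei count: 100% = median nuclei count of all wells on the same plate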). The note with it: HUVEC TNFalpha-induced E-selectin immunofluorescence imaging, at 2 µM; inhibition: stronger effect = higher value; nuclei count: measured here: cell number, toxicity.
The target of assay [4] is Voltage-gated potassium channel subunit beta-2 (Rattus norvegicus) (UniProt P62483). The assay is described as follows: inhibitors of rat Kvbeta2 reductase activity – biochemical, NADPH fluorescence, primary screen (AID 622).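 Also: slope of raw intensity against log time taken from 70 to 1610 s.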 The settings on record: recombinant KvBeta, 4-cyanobenzaldehyde reduction, at 10 µM, stronger effect = higher value.
For assay [5] the target is unchanged. Description: enhancers of rat Kvbeta2 NADPH turnover – biochemical, NADPH fluorescence, primary screen (AID 623;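 active = NADPH fluorescence slope more negative than the mean of all samples by about 3 SD, 99.7% confidence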;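 also: fluorescence intensity change per second fitted from 20 to 320 s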). The note with it: Recombinant KvBeta, NADPH fluorescence decrease slope, 10 min; at 10 µM; stronger effect = lower value.
Assay [6] has as its target Alpha-2C adrenergic receptor (Homo sapiens) (UniProt P18825). The assay is described as follows: compounds altering alpha2C-coupled GIRK flux – cell-based, HEK293 alpha2C/GIRK1/2, thallium flux, primary screen (AID 624;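 active = fluorescence slope after compound addition differing from the mean of all screened samples at 99.7% confidence, in either direction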;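 also: slope of fluorescence ratio to pre-addition baseline per second over 15 to 24 s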). The settings on record: thallium flux BTC fluorescence, at 10 µM, actives lie on both sides.
Assay [7] is described as follows: blockers of RIG-like receptor reporter activation – cell-based, Sendai virus stimulus, luciferase, 10K MLSCN set, TLR/RLR signaling modifier project, primary screen (AID 602276;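 active = inhibition at or above 50% at 10 µM; inactive = inhibition below 50%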;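 also: firefly luciferase from ISG56 promoter only with Renilla not read in this screen; 0% = Sendai virus plus DMSO and 100% = medium plus DMSO without virus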). The settings on record: HEK293 RL24 IRF3 luciferase reporter, at 10 µM, stronger effect = higher value. For orientation: In a reporter assay the amount or activity of a reporter protein is the signal.

Assay [8] in a line: TLR3 IRF3 reporter activation blockers – cell-based, poly I:C stimulus, luciferase, 10K MLSCN set, primary screen (AID 602277;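 active = inhibition of the reporter signal at or above 50%; inactive = inhibition below 50%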). The settings on record: HEK293-TLR3 RL24 IRF3 luciferase reporter, at 10 µM, stronger effect = higher value.

The source made the active and inactive calls.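 The calls were made as follows, unless noted: active = fluorescence slope higher than the sample average by over 3 SD (cut at about -0.22 in these data, passing the limit was not always enough); inactive = the rest.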

As usually defined, the inhibition is the relative decrease from the control value, in per cent.

Sequence of Voltage-gated potassium channel subunit beta-2 (Rattus norvegicus) (P62483 whole entry, looked up): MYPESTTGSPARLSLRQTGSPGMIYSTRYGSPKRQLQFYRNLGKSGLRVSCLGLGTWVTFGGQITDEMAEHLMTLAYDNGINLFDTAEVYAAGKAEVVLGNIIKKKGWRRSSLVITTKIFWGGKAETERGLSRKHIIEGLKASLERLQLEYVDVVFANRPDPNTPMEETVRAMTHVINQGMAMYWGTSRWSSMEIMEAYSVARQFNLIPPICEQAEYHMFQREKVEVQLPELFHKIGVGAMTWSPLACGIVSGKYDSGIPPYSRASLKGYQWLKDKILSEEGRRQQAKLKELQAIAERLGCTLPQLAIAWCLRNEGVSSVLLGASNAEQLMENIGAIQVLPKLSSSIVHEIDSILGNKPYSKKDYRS
Sequence of Alpha-2C adrenergic receptor (Homo sapiens) (P18825 whole entry, looked up): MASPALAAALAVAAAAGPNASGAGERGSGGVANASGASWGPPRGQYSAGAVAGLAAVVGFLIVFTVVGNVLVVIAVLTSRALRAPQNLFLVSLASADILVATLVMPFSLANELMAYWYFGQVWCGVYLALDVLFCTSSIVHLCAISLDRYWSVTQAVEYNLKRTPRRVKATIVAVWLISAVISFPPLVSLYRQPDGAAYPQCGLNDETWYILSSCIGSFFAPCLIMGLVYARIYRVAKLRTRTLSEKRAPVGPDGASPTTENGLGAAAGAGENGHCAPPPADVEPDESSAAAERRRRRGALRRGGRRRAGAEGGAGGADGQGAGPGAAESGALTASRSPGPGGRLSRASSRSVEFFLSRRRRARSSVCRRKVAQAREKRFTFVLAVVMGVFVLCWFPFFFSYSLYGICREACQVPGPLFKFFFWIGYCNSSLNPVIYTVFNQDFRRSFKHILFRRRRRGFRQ

For the compound `CC1(C)CC(CCNC(=O)c2ccco2)CC(C)(C)N1`, the cell count in assay [1] turned out to be 387. Further, the inhibition is 2.3% (inactive) in assay [1], -91.3% (inactive) in assay [3], 12% (inactive) in assay [7] and 12.3% (inactive) in assay [8]. Further, in assay [2], the inhibition of aggregation is 1.2% (inactive). In addition, the nuclei count in assay [2] turned out to be 86.4%; in assay [3], 81.4%. Besides, in assay [4], the fluorescence slope is -0.473 (inactive). The NADPH fluorescence slope in assay [5] was -1.8e-05 (inactive). The slope in assay [6] is 0.00616 (inactive).

Regarding `CC(Oc1ccc(Cl)cc1Cl)C(=O)Nc1ncccn1` (stereo not drawn), the cell count in assay [1] was 433. In addition, the inhibition in assay [1] is 2.5% (inactive); in assay [3] it was 51.5% (inactive); in assay [7], -4.61% (inactive); in assay [8] it was -6.91% (inactive). Also, the inhibition of aggregation in assay [2] was -1% (inactive). Moreover, the nuclei count came out at 102% in assay [2] and 124% in assay [3]. Moreover, in assay [4], the fluorescence slope is -0.409 (inactive). The NADPH fluorescence slope in assay [5] is 9.1e-05 (inactive). Also, in assay [6], the slope is 0.006 (inactive).

For `C/C(=N\O)C(C)/[N+]([O-])=C/c1nc(C)c(C)n1O` (stereo not drawn), in assay [1], the cell count worked out at 611. In addition, the inhibition in assay [1] is 0.2% (inactive); in assay [3], 5.3% (inactive); in assay [7] it was 15.5% (inactive); in assay [8], 20.8% (inactive). The inhibition of aggregation in assay [2] is 12% (inactive). Also, the values for the nuclei count in assay [2] and in assay [3] were 106% and 98.3%, respectively. For the same compound, the fluorescence slope in assay [4] is -0.492 (inactive). Moreover, the NADPH fluorescence slope in assay [5] is -7.2e-05 (inactive). For the same compound, the slope in assay [6] is 0.00463 (inactive).

For the compound `Fc1ccc(C(c2nnnn2Cc2ccco2)N2CCN(C3CCCCC3)CC2)cc1` (stereo not drawn), the cell count in assay [1] is 297. Moreover, the inhibition in assay [1] is -3.3% (inactive); in assay [3], -98.2% (inactive); in assay [7], -10.1% (inactive); in assay [8] it was -16.4% (inactive). Besides, the inhibition of aggregation in assay [2] was 11.4% (inactive). Besides, the nuclei count in assay [2] came to 98%; in assay [3], 130%. In assay [4], the fluorescence slope is -0.552 (inactive). The NADPH fluorescence slope in assay [5] was 3.4e-05 (inactive). Besides, the slope in assay [6] was 0.00429 (inactive).

On to `CC1CN(Cc2nc3c(c(=O)[nH]c(=O)n3C)n2CC(N)=O)CC(C)O1` (stereo not drawn), for which the cell count in assay [1] was found to be 780. The inhibition was -7.4% (inactive) in assay [1], -33% (inactive) in assay [3], 12.8% (inactive) in assay [7] and 20.4% (inactive) in assay [8]. Moreover, in assay [2], the inhibition of aggregation is -1.9% (inactive). Further, the nuclei count in assay [2] turned out to be 112%; in assay [3], 111%. The fluorescence slope in assay [4] was -0.567 (inactive). In assay [5], the NADPH fluorescence slope was -3.9e-05 (inactive). Besides, the slope in assay [6] is 0.00597 (inactive).

As to `COc1ccc(NC(=O)N(C2CCCCC2)C2CCN(C(C)C)CC2)c(OC)c1`, in assay [1], the cell count was found to be 676. For the same compound, the inhibition was -7.8% (inactive) in assay [1], -10.8% (inactive) in assay [3], 2.2% (inactive) in assay [7] and 15.1% (inactive) in assay [8]. Also, in assay [2], the inhibition of aggregation was -12.8% (inactive). For the same compound, the nuclei count in assay [2] was found to be 79.5%; in assay [3], 109%. Further, the fluorescence slope in assay [4] is -0.518 (inactive). Moreover, the NADPH fluorescence slope in assay [5] was 9.2e-06 (inactive). Further, in assay [6], the slope was 0.0051 (inactive).

Take `CCCc1c(O)nc(SCC(=O)NCCc2ccc(OC)c(OC)c2)[nH]c1=O`: the cell count in assay [1] came to 581. Further, the inhibition is -10.8% (inactive) in assay [1], 38.4% (inactive) in assay [3], 13.2% (inactive) in assay [7] and 13.9% (inactive) in assay [8]. For the same compound, the inhibition of aggregation in assay [2] was 5.3% (inactive). Moreover, the nuclei count in assay [2] came to 73.8%; in assay [3], 82.7%. In addition, in assay [4], the fluorescence slope is -0.486 (inactive). Besides, in assay [5], the NADPH fluorescence slope is -3.3e-05 (inactive). In assay [6], the slope was 0.00432 (inactive).

As to `CCCNC(=O)c1ccccc1C(=O)NCCC`, in assay [1], the cell count is 386. The inhibition was -1.6% (inactive) in assay [1], -3.9% (inactive) in assay [3], 15.6% (inactive) in assay [7] and 18% (inactive) in assay [8]. Also, in assay [2], the inhibition of aggregation is 23.1% (inactive). Also, the nuclei count in assay [2] stood at 94.4%; in assay [3], 115%. Moreover, the fluorescence slope in assay [4] was -0.53 (inactive). Besides, in assay [5], the NADPH fluorescence slope was 0.000133 (inactive). For the same compound, the slope in assay [6] is 0.00613 (inactive).
